Results filed as inconclusive are left out. Some structures have more than one record in an assay (separate samples or runs), and their calls can disagree. Activity calls are given as the source filed them. Rule for the calls, unless noted: active = hit-call score of the fitted dose curve at least 0.9, where 1 is the maximum; inactive = score below 0.9.
Columns and labels:
[1] = TOX21_p53_BLA_p5_viability: Viability Assessment in the Tox21 HCT-116 p53 Agonism Beta-lactamase Assay, Phase 5 (AID 2283600; active = hit-call score of the fitted dose curve at least 0.9, where 1 is the maximum)
Procedure, shortened: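 Decreased CellTiter-Glo luminescence denotes lost viability. Exposure: 16 h at 37C, 5% CO2, with compounds from DMSO stocks diluted 217-fold in wells of 4000 cells.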

[2] = CCTE_Shafer_MEA_acute_spike_number: CCTE's Neural Acute Assay for Total Number of Spikes, Shafer Lab (AID 2284008)
Procedure, shortened: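 Rat primary cortical neurons on 48-well MEA plates, DIV 13 or 15, at 37 C. 40 min baseline then 40 min with compound (0.03-40 uM); spikes detected at 8x rms noise, expressed as percent change from baseline.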

[3] = CCTE_Shafer_MEA_acute_firing_rate_mean: CCTE's Neural Acute Assay for Mean Firing Rate, Shafer Lab (AID 2284009);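 note: analyzed for loss of signal so actives lower firing rate relative to DMSO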
Procedure, shortened: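 Primary rat cortical neurons on 16-electrode MEA wells were exposed on DIV 13 or 15 to compound (0.03-40 uM). Spike counts per recording time, averaged over electrodes, were compared between 40-min baseline and 40-min post-exposure recordings as percent change.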

[4] = CCTE_Harrill_HTTr_Viability_MCF7: CCTE's 6-hour Cell Viability Assessment for the High-Throughput Transcriptomics (HTTr) Platform, in MCF-7 cells cultured in DMEM + 10% fetal bovine serum, Harrill Lab (AID 2284010)
Procedure, shortened: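 PI exclusion, high-content imaging; 8-pt dilution series, 6 h exposure; bidirectional fit vs DMSO (neg. ctrl/baseline); gain of signal = loss of membrane integrity.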

[5] = CCTE_Harrill_HTTr_Apoptosis_MCF7: CCTE's 6-hour Apoptosis Assessment for the High-Throughput Transcriptomics (HTTr) Platform, in MCF-7 cells cultured in DMEM + 10% fetal bovine serum, Harrill Lab (AID 2284011)
Procedure, shortened: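 MCF-7 cells in DMEM + 10% FBS exposed 6 h to chemicals over an eight-point dilution series. Caspase-3/7 activation imaged by high-content CellEvent Green staining; fitted bidirectionally versus DMSO.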

[6] = CCTE_Harrill_HTTr_CellCount_MCF7: CCTE's Cell Proliferation Assessment for the High-Throughput Transcriptomics (HTTr) Platform, Harrill Lab (AID 2284012; active = hit-call score of the fitted dose curve at least 0.9, where 1 is the maximum;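 note: count of Hoechst-stained nuclei per well by high-content imaging in MCF-7 cells; cells exposed to compound for six hours; intended direction is loss of nuclei count meaning fewer cells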)
Procedure, shortened: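 Readout: Hoechst nuclear count by high-content imaging. MCF-7, 8-point dilution series, 6 h exposure. Bidirectional fit vs DMSO baseline.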

[7] = CCTE_Shafer_MEA_acute_burst_number: CCTE's Neural Acute Assay for Single-Electrode Bursts, Shafer Lab (AID 2284013)
Procedure, shortened: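 Primary rat cortical neurons on 16-electrode MEA wells, DIV 13 or 15, exposed to compound (0.03-40 uM; ≥3 wells); 40-min recordings at 37 C before and after treatment. Burst count expressed as percent change from baseline, DMSO as negative control.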

[8] = CCTE_Shafer_MEA_acute_burst_duration_mean: CCTE's Neural Acute Assay for Mean Burst Duration, Shafer Lab (AID 2284014);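 note: hits are decreases in mean burst duration relative to DMSO controls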
Procedure, shortened: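 Mean burst duration was compared between a 40 min baseline and a 40 min recording in the presence of compound (0.03-40 uM, 37 C), giving percent change per well. Cultures were rat cortical neurons at DIV 13 or 15; wells needed ≥10 active electrodes.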

[9] = CCTE_Shafer_MEA_acute_per_burst_spike_number_mean: CCTE's Neural Acute Assay for Average Number of Spikes Per Burst, Shafer Lab (AID 2284015);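 note: hits are decreases in mean spikes per burst versus baseline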
Procedure, shortened: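 Read-out: percent change in mean spikes per burst, each well's post-exposure 40-min recording versus its own 40-min baseline. Rat cortical cultures, DIV 13 or 15, compounds 0.03-40 uM; DMSO is negative control, loss-of-signal fitting.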

[10] = CCTE_Shafer_MEA_acute_interburst_interval_mean: CCTE's Neural Acute Assay for Mean Interburst Interval, Shafer Lab (AID 2284016);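 note: percent change of mean interburst interval versus each well's own pre-dose baseline; curves fitted for decrease in interburst interval relative to DMSO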
Procedure, shortened: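 Rat cortical cultures, DIV 13/15; 20 min equilibration, 40 min baseline, compound 0.03-40 uM, 40 min re-recording, 37 C. Spikes detected at 8x rms noise (300-5000 Hz band-pass). Endpoint: % change in interburst interval, fitted in loss direction vs DMSO.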

[11] = CCTE_Shafer_MEA_acute_burst_percentage_mean: CCTE's Neural Acute Assay for Percentage of Spikes in a Burst, Shafer Lab (AID 2284017)
Procedure, shortened: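 Rat cortical cultures, DIV 13/15, 37 C. Spikes detected at 8x rms noise (300-5000 Hz band-pass). Burst spikes/total spikes averaged across electrodes per well; % change post- vs pre-treatment (40 min each), loss-of-signal fit vs DMSO.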

[12] = CCTE_Shafer_MEA_acute_burst_percentage_std: CCTE's Neural Acute Assay for Standard Deviation of Burst Percentage, Shafer Lab (AID 2284018);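 note: fitted in the negative direction so actives lower burst percentage SD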
Procedure, shortened: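 Value is percent change from baseline in the across-electrode SD of spikes-in-bursts percentage, wells with >/= 10 active electrodes. Acute 40-min exposure to 0.03-40 uM on DIV 13 or 15 rat cortical cultures, recorded at 37 C after 40-min baseline.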

[13] = CCTE_Shafer_MEA_acute_per_network_burst_spike_number_mean: CCTE's Neural Acute Assay for Average Number of Spikes in a Network Burst, Shafer Lab (AID 2284019)
Procedure, shortened: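 Percent change from baseline in mean spikes per network burst, spikes detected at 8x rms noise. Each compound at 0.03-40 uM in at least three wells of rat cortical cultures, recorded 40 min before and 40 min during exposure.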

[14] = CCTE_Shafer_MEA_acute_per_network_burst_spike_number_std: CCTE's Neural Acute Assay for Standard Deviation of Number of Spikes in a Network Burst, Shafer Lab (AID 2284020);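 note: fitted for decrease in spike-number SD versus DMSO so actives lower it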
Procedure, shortened: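 Endpoint: percent change from 40 min baseline in standard deviation of spikes per network burst, after 40 min compound exposure (0.03-40 uM, 37 C). Cortical rat neurons on MEA at DIV 13 or 15; spikes detected at 8x rms noise, 300-5000 Hz band-pass.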

[15] = CCTE_Shafer_MEA_acute_per_network_burst_electrodes_number_mean: CCTE's Neural Acute Assay for Mean Number of Electrodes in a Network Burst, Shafer Lab (AID 2284021);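 note: curves fitted for decreases only so hits reduce electrodes per burst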
Procedure, shortened: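 Rat primary cortical neurons on 48-well MEAs, DIV 13 or 15, were treated at 0.03-40 uM. Spikes were detected at 8x rms noise and recorded at 37 C. The mean electrodes per network burst in a 40 min exposure recording was expressed as percent change from a 40 min baseline.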

[16] = CCTE_Shafer_MEA_acute_network_burst_percentage: CCTE's Neural Acute Assay for Percentage of Network Bursts, Shafer Lab (AID 2284022);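 note: curves fitted for loss so actives lower network burst percentage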
Procedure, shortened: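 Rat primary cortical neuron networks on 48-well MEA plates, DIV 13 or 15, treated acutely with compound (0.03-40 uM, at least three wells). Percent of spikes within network bursts compared between 40-min recordings before and during exposure at 37 C, expressed as percent change.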

[17] = CCTE_Shafer_MEA_acute_cross_correlation_HWHM: CCTE's Neural Acute Assay for Cross Correlation at Half Width at Half Maximum, Shafer Lab (AID 2284026);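 note: spontaneous network firing of rat primary cortical neurons on multiwell microelectrode arrays; percent change per well from pre-dose baseline in spike cross-correlogram half width; hits are a decrease in cross-correlogram half width relative to DMSO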
Procedure, shortened: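 Rat primary cortical neurons on 48-well MEA plates; 40-min baseline and 40-min post-exposure recordings at 37 C on DIV 13 or 15, compounds 0.03-40 uM. Spikes detected at 8x rms noise; percent change in cross-correlogram HWHM per well vs baseline.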

[18] = CCTE_Shafer_MEA_acute_synchrony_index: CCTE's Neural Acute Assay for Synchrony, Shafer Lab (AID 2284027);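 note: network synchrony index of spontaneous spiking in primary rat cortical neurons on MEAs; fitted for loss of signal so actives lower synchrony relative to DMSO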
Procedure, shortened: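 Rat cortical cultures, DIV 13/15; spikes detected at 8x rms noise, 300-5000 Hz band-pass. Compound 0.03-40 uM, ≥3 wells; 40-min pre- and post-exposure recordings, 37 C. Readout: % change in synchrony index; loss-of-signal fit vs DMSO.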

[19] = CCTE_Shafer_MEA_dev_firing_rate_mean: CCTE's Neural Network Formation Assay for Mean Firing Rate, Shafer Lab (AID 2284031);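 note: curve fitted for loss of firing so AC50 reflects decreased mean firing rate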
Procedure, shortened: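 Read-out: spike count/recording length, averaged over active electrodes, then AUC across days 5, 7, 9, 12. Rat cortical cultures on MEA; continuous 12-day exposure, media and treatment renewed DIV 5, 9; DMSO baseline.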

[20] = CCTE_Shafer_MEA_dev_per_burst_spike_percent: CCTE's Neural Network Formation Assay for Percent of Spikes in a Burst, Shafer Lab (AID 2284032);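 note: fitted as a decrease in burst spike percentage below DMSO baseline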
Procedure, shortened: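 Value is trapezoidal AUC over recordings on days 5, 7, 9 and 12 of the well-mean fraction of spikes falling in single-electrode bursts; rat cortical cultures exposed continuously from plating, treatment renewed DIV 5 and 9, fitted downward against DMSO.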

[21] = CCTE_Shafer_MEA_dev_active_electrodes_number: CCTE's Neural Network Formation Assay for Number of Active Electrodes, Shafer Lab (AID 2284040; active = hit-call score of the fitted dose curve at least 0.9, where 1 is the maximum;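 note: potency for loss of active electrodes versus DMSO so lower counts are hits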)
Procedure, shortened: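 Developing rat cortical networks on MEAs, exposed DIV 0–12. Value is the AUC of active-electrode counts (≥5 spikes/min) from days 5, 7, 9, 12, relative to DMSO.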

[22] = CCTE_Shafer_MEA_dev_bursting_electrodes_number: CCTE's Neural Network Formation Assay for Number of Bursting Electrodes, Shafer Lab (AID 2284043; active = hit-call score of the fitted dose curve at least 0.9, where 1 is the maximum;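 note: potency is for loss of bursting electrodes relative to DMSO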)
Procedure, shortened: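 Number of electrodes reaching ≥1 burst every 2 min was recorded at DIV 5, 7, 9 and 12 and collapsed as trapezoidal area under the curve. Cultures were rat cortical neurons on MEA plates, dosed continuously from plating with medium and treatment refreshed on DIV 5 and 9.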

Measured: AC50

[Cd+2].[Cl-].[Cl-]
active: [1] 76200 nM | [19] 331 nM | [20] 436 nM | [21] 315 nM | [22] 302 nM
inactive: [1] | [2] | [3] | [4] | [5] | [6] | [7] | [8] | [9] | [10] | [11] | [12] | [13] | [14] | [15] | [16] | [17] | [18]

Reference: PubChem BioAssay (EPA / NIEHS)
